Pf apPOL block: Pf-apPOL inhibitors, biochemical, fluorescence; AID 1794808, 2022; Plasmodium falciparum apicoplast DNA polymerase (apPOL); Recombinant Pf-apPOL, molecular beacon fluorescence, 1.5 h; hit rate 0.25% among 210,000; inhibition, % at 10 µM
mHTT CaM bind: mutant huntingtin-calmodulin interaction inhibitors – biochemical, AlphaScreen, primary screen | inhibition, % at 15 µM | AlphaScreen His-mHTT/GST-CaM binding, luminescence | P42858 | AID 1671202, 2021 | hit rate 3.6% among 190,000
Each line names hits and unclear results; the compound was inactive in the other large screens. Only some compounds are listed: those with a hit (about 3.6% of all), similar ones and a draw of the others. Rule as the data show it: active = inhibition above about 50%; inactive = the rest.

COc1ccc(CNc2ccccc2SC)cc1Br	none
COc1ccc(NC(=O)C2CC(=O)N(CCc3c[nH]c4ccc(F)cc34)C2)c(OC)c1 (stereo not drawn)	none
O=c1sc2c(n1-c1ccccc1)SCC1COc3ccccc3C21 (stereo not drawn)	mHTT CaM bind 66.0
O=C(Cc1csc(NC(=O)c2ccc(=O)[nH]c2)n1)NCCc1c[nH]c2ccccc12	none
COc1cc(CNc2ccc(F)c(Cl)c2)cc([N+](=O)[O-])c1O	none
Cc1nn(-c2nc3ccccc3s2)c2c1C(c1ccccc1F)CC(=O)N2 (stereo not drawn)	none
Cc1ccc(C(=O)N2CCCC(COc3cccc(C(=O)N4CCCC4)c3)C2)cc1F (stereo not drawn)	none
O=C(Nc1ccc(Cl)cc1)N1CCc2nc(Cc3ccc(F)cc3)[nH]c(=O)c2C1	none
Nc1ccccc1-c1nnc(SCc2ccccc2)[nH]c1=O	none
CC(C)C[C@@H](COCc1ccc(C(F)(F)F)cc1)N1CCN(C(=O)c2ccc(C(F)(F)F)cc2)CCC1=O	mHTT CaM bind 93
O=C(NCc1ccccc1F)C1CCCN(c2nn3c(=O)c4c(nc3s2)CCCC4)C1 (stereo not drawn)	none
Cn1nc(C(=O)NCc2ccccc2)c2c1CCN(C(=O)CC1CCCC1)C2	mHTT CaM bind 70.6
COc1ccc(NC(=O)CN2CCC(C(=O)NCC(F)(F)F)CC2)cc1OC	none
Cc1ccc(N2C(=O)c3cccnc3C2CC(=O)N2CCOCC2)cc1 (stereo not drawn)	none
O=C(N/C(=C\c1ccc(Br)cc1)c1nc2ccccc2o1)c1ccco1	mHTT CaM bind 94
Cc1cccc(N2CC(C(=O)N(C)C)CC2=O)c1 (stereo not drawn)	none
C=CCn1c(=O)c2c(ncn2CCC)n(-c2ccc(F)cc2)c1=O	none
c1ccc(-c2nc(-c3ccccn3)nc(-c3ccccn3)n2)nc1	none (no result: Pf apPOL block)
Cc1ccc(N2CC(C(=O)NCc3ccccn3)CC2=O)cc1 (stereo not drawn)	mHTT CaM bind 100.1
CC(C)CN1CCn2cc(C(=O)N3CCN(c4ccc(F)cc4)CC3)nc2C1	mHTT CaM bind 91
O=C(Cn1nc2c(c1NC(=O)C1COc3ccccc3O1)CSC2)NCc1ccco1 (stereo not drawn)	mHTT CaM bind 94
COc1ccc2nc(NC(=O)C3CC(=O)N(CCc4c[nH]c5ccc(C)cc45)C3)sc2c1 (stereo not drawn)	mHTT CaM bind 85.0
COc1ccc(OC)c(CNS(=O)(=O)c2ccc3[nH]c4c(c3c2)CCCCC4)c1	mHTT CaM bind 85
O=CN1CCn2c3c(c(=O)c4cc(C5CCCCC5)ccc42)CCC31 (stereo not drawn)	mHTT CaM bind 82
Cn1c(N2CCN(S(=O)(=O)c3ccc4c(c3)OCCO4)CC2)nc2ccccc21	none
CN(C)C(=O)c1cc2c(s1)CCC(C(=O)NCc1ccco1)C2 (stereo not drawn)	none
Cc1oc2cc(O)ccc2c(=O)c1-c1ccccc1	none
CCOc1ccccc1NC(=O)c1c(NCc2ccncc2)sc2c1CCC2	none
CCC1=NN(C(=O)c2cccc([N+](=O)[O-])c2)C(O)(c2ccc(Cl)cc2)C1 (stereo not drawn)	mHTT CaM bind 77
COc1ccc(N2C[C@H](Cc3ccccc3)[C@@H](CC(=O)Nc3ccccc3)C2=O)cc1	mHTT CaM bind 73.7
Cc1ccc(CN2CCN(C3CCN(C(=O)Nc4ccc(C)c(F)c4)CC3)C2=O)cc1	none
Cc1ccc(OCC(=O)O/N=C(\N)c2cccnc2)c(Br)c1	none
O=C(NC(N1CCCCC1)C(Cl)(Cl)Cl)c1ccc([N+](=O)[O-])cc1 (stereo not drawn)	none
COC(=O)CNC(=O)N1CCC2(CC1)Nc1ccccc1-n1cccc12	none
COc1ccc(C2CC(c3cccc(F)c3)=NN2C(=O)CN2CCOCC2)cc1 (stereo not drawn)	mHTT CaM bind 74
OC(CNC1CCCC1)COCCC12CC3CC(CC(C3)C1)C2 (stereo not drawn)	none
OC(COc1ccc(I)cc1)Cn1cnc2ccccc21 (stereo not drawn)	mHTT CaM bind 86
CCn1cc(C(=O)Nc2cc(Cl)c(OC)cc2OC)c(=O)c2ccc(C)nc21	none
Cc1ccc(Nc2cc(N3CCC(C(=O)NCc4ccco4)CC3)ncn2)cc1	none
COc1cc(N2CN=c3s/c(=C\C=C\c4ccccc4)c(=O)n3C2)cc(OC)c1OC	mHTT CaM bind 55.0
CCn1cc(CN2CCC(C(=O)NCCCN3CCOCC3)CC2)c2cc(Cl)ccc21	none
Cc1ccc(-c2nc3c4cnn(-c5ccc(C)cc5)c4ncn3n2)cc1	none
Cc1[nH]c(C(=O)N2CCC(CC(=O)N3CCN(C(=O)c4ccco4)CC3)CC2)c(C)c1C	none
CCOc1ccc(S(=O)(=O)Nc2ccc(I)cc2)cc1	none
COc1ccccc1C1CC(c2ccc(C)cc2)=NN1C(=O)CN1CCOCC1 (stereo not drawn)	none
CC(C)C(C(=O)O)N1C(=O)C(=Cc2cccc(Br)c2)SC1=S (stereo not drawn)	mHTT CaM bind 59
Cc1cc(C)n2nc(SC(C)C(=O)NCc3ccccc3)nc2n1 (stereo not drawn)	none
Cc1cc(C(=O)N2CCC(c3cc(N)on3)CC2)no1	none
O=C(NCCSc1c(-c2ccc(Cl)cc2)[nH]c2ccccc12)c1ccco1	none
COc1cc(C(CCN2CCCC2)c2c(OC)cc(OC)c3c(C)cc(=O)oc23)cc(OC)c1OC (stereo not drawn)	none
CCC1=C(C)/C(=C\c2[nH]c(C)c(CC)c2C)N=C1C	mHTT CaM bind 95
COc1cc(OC)cc(-n2c(=O)[nH]c3cc(C(=O)NCc4ccc5c(c4)OCO5)ccc3c2=O)c1	none
COc1ccccc1NC(NC(=O)c1cccc([N+](=O)[O-])c1)C(Cl)(Cl)Cl (stereo not drawn)	none
Cc1onc(-c2c(Cl)cccc2Cl)c1C(=O)On1c(-c2ccccc2)nc2ccccc2c1=O	none (no result: mHTT CaM bind)
N#CSC(CS(=O)(=O)c1cccc([N+](=O)[O-])c1)c1ccccc1 (stereo not drawn)	mHTT CaM bind 94
CCn1c(=O)c(N2CCN(C(=O)COc3ccc(Cl)cc3C)CC2)nc2ccncc21	mHTT CaM bind 61
Cc1cccc(NC(=O)N2CCCC2c2ccccc2C)c1 (stereo not drawn)	none
CCCCOc1ccc(-c2csc(N)n2)cc1[N+](=O)[O-]	none
COc1ccc(OC)c(NC(=O)c2c(NC(=O)CNCc3ccccc3)sc3c2CCC3)c1	none
COc1cc(C2CC(=O)Nc3n[nH]c(-c4ccc(Cl)cc4)c32)ccc1O (stereo not drawn)	mHTT CaM bind 100
FC(F)(F)c1cccc(Cc2cccc(C(F)(F)F)c2)c1	none (no result: mHTT CaM bind)
Cc1nc2c(C(=O)NCc3ccccn3)cnn2c(C)c1Cc1cccc(Cl)c1	mHTT CaM bind 72
Nc1ccc(C(=O)Nc2ccc(Cl)cc2Cl)cc1	none
Cn1c(=O)c(NCCc2c[nH]c3ccccc23)nc2ccncc21	mHTT CaM bind 100
CCOC(=O)NN=Cc1ccc(Cl)cc1	none (no result: mHTT CaM bind)
COc1cccc(/C=C2/C(=O)N(c3ccccc3)N=C2C)c1OC	none
Cc1cc(C)c(Cn2nc(C(C)(C)C)cc2C(=O)NCc2cccs2)c(C)c1	none (no result: mHTT CaM bind)
COCCCNC(=O)N1CCc2cn(CCOC)c3cccc(c23)C1	none
O[C@H]1C[C@H](c2ccccc2)N(Cc2cccs2)C[C@@H]1n1cc(C2CC2)nn1	mHTT CaM bind 74
Cc1cc(OCC(=O)NN)ccc1Cl	none

Screening results: PubChem BioAssay, University of Kansas High Throughput Screening Laboratory
